The values that follow come from PubChem BioAssay (NCI).

Compounds without any hit were thinned out: in the full panel of roughly 83,000, 20% have a hit.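 48-hour exposure, single concentration, 96-well plates; percent growth endpoint where 0 means no net growth. Active: below 10.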 A number with no mark means an inactive call. Calls of active or inactive are those of the source.

This experiment relates to TK-10 renal. Nature of the experiment: NCI-60 one-dose screen, 48 h (100 = growth as untreated, 0 = no growth, -100 = all killed). The conditions noted are these: 10 µM. The procedure: Growth inhibition of the TK-10 human tumor cell line is measured as a screen for anti-cancer activity. Cells are grown in 96 well plates and exposed to the test compound for 48 hours. Compounds are tested at a single concentration, which is 10^-5 M for most compounds. The reported endpoint is percent growth (GI% or GIPRCNT), where numbers from 0 - 100% represent growth inhibition, and numbers from -100% - 0 represent cell death. For example, a value of 40 represents 60% growth inhibition. A value of 0 means no net growth occurred over the course of the experiment. A value of -40 indicates 40% of cells at the beginning of the experiment died by the end of the experiment. A value of -100 means all cells are dead at the end of the experiment.
NCI-60 Human Tumor Cell Lines Screen was performed using the standard one-dose NCI protocol, which is described in more detail at https://dtp.cancer.gov/discovery_development/nci-60/default.htm.
Compounds with GIPRCNT values below 10 were considered active. Activity score was based on GIPRCNT using the following formula: […]
Score is 0 for GIPRCNT values of 100 or above, 50 for GIPRCNT values of 0, and 100 for GIPRCNT values of -100.
For the compound `Cc1nc2ccc(-n3c(-c4ccc(Cl)cc4)nc4ccccc4c3=O)cc2n1Cc1ccccc1`, the growth is 111%. Then `O=C1/C(=C/c2ccc(O)cc2)Oc2ccc(Cl)cc21`, with 117%. Then `COc1cc(CSc2nc3ccc(Cl)cc3c(=O)n2Cc2ccccc2)cc(OC)c1OC`, with 73.6%; and `CN(C)c1ccc2c(c1)OC(N)=C(C#N)C2c1ccc2c(c1)CCCN2C` (stereo not given), with 70.3%; and `COc1ccc(-c2nnc(SC/C(=N\O)c3ccccc3)o2)cc1`, with 107%.

Consider `COCCNCC(O)Cn1c2ccc(Cl)cc2c2cc(Cl)ccc21` (stereo not given), for which the growth was 58.6%.

In the case of `CCOc1nc(-c2ccccc2)cc2c(O)c(C(=O)NC(C)C)[nH]c(=O)c12`, the growth is 133%. As to `COc1ccc(C2=NNC(c3sc(Cl)nc3Cl)C2)cc1` (stereo not given), the growth was 116%. Then `Cc1ccc(C)c(S(=O)(=O)NC2c3ccccc3Oc3ccccc32)c1`, with 90.7%; and `CC(C)c1[nH]nc2c(NCc3ccc(-c4ccccn4)cc3)nc(SCCN)nc12`, with -2.72% (active); and `COc1ccc(COC(=O)CC(C)C)cc1`, with 90.6%.

In the case of `COc1ccc(-c2nsc3c2NC(=O)CC3c2ccc(Cl)cc2)cc1` (stereo not given), the growth was 83.9%. In the case of `COc1ccc(-c2nc(-c3ccccc3)c(-c3ccccc3)[nH]2)cc1OC1CCCC1`, the growth is 88.4%. Take `COc1ccc(S(=O)(=O)Nc2ccc(OCc3nnc(-c4ccc(Cl)cc4)o3)c(F)c2)cc1`: the growth was 57.6%.

Consider `CC(Oc1ccc(Cl)cc1)c1ccccc1` (stereo not given), for which the growth was 106%. Then `COc1ccc(C2C=C(c3ccc(OC)c(OC)c3)N=C3SC=CN32)c(Br)c1` (stereo not given), with 106%; and `CS(=O)(=O)Nc1ccc(OCc2nnc(-c3ccc(Cl)cc3)o2)c(F)c1`, with 111%.

With `CC(=O)c1ccc(NCn2nc(-c3ccc(Cl)cc3)oc2=S)cc1`, the growth was 95.9%. Then `COc1ccc(-c2ccc(-c3ccc(C(=N)N)c(F)c3)s2)cc1`, with -96.4% (active); and `CC(=O)n1nc(C(=O)OC(C)(C)C)c2cc(F)c(F)cc21`, with 113%. Then `Cn1cnc([N+](=O)[O-])c1Sc1nnc(-c2ccccc2)c(-c2ccccc2)n1`, with 48.1%; and `Cc1cc(C)c2c(Nc3ncnc4c3sc3nc(C)cc(C)c34)n[nH]c2n1`, with 104%; and `CC(=O)OC1Oc2ccccc2-c2oc(=O)c(-c3cc(=O)oc4cc(O)ccc34)cc21` (stereo not given), with 82.5%. Turning to `Nc1ccn([C@@H]2O[C@H](COP(=O)(O)O[C@@H]3C[C@H](n4cc(F)c(=O)[nH]c4=O)O[C@@H]3COP(=O)(O)O[C@@H]3C[C@H](n4cc(F)c(=O)[nH]c4=O)O[C@@H]3COP(=O)(O)O[C@@H]3C[C@H](n4cc(F)c(=O)[nH]c4=O)O[C@@H]3COP(=O)(O)O[C@@H]3C[C@H](n4cc(F)c(=O)[nH]c4=O)O[C@@H]3COP(=O)(O)O[C@@H]3C[C@H](n4cc(F)c(=O)[nH]c4=O)O[C@@H]3COP(=O)(O)O[C@@H]3C[C@H](n4cc(F)c(=O)[nH]c4=O)O[C@@H]3COP(=O)(O)O[C@@H]3C[C@H](n4cc(F)c(=O)[nH]c4=O)O[C@@H]3COP(=O)(O)O[C@@H]3C[C@H](n4cc(F)c(=O)[nH]c4=O)O[C@@H]3COP(=O)(O)O[C@@H]3C[C@H](n4cc(F)c(=O)[nH]c4=O)O[C@@H]3COP(=O)(O)O[C@@H]3C[C@H](n4cc(F)c(=O)[nH]c4=O)O[C@@H]3COP(=O)(O)OCCOCCOCCOCCOCCOCCO)[C@H](O)C2O)c(=O)n1` (stereo not given in full), the growth was 56.3%. Then `C=CCn1ccc(=O)nc1SC`, with 101%.

Consider `S=C(Cc1ccc(-c2ccccc2)cc1)N1CCOCC1`, for which the growth is 99.7%. With `CN(C)c1ccc2c(c1)OC(N)=C(C#N)C2c1ccc2c(c1)CCO2` (stereo not given), the growth was 79.1%. Then `COc1ccc(C(=O)/C=C/c2cc(-c3ccc4c(c3)OCO4)n[nH]2)cc1OC`, with 62.8%.

Take `CCSc1nc2c([nH]1)c(=O)n(C)c(=S)n2C`: the growth was 101%. Take `COc1cc(-c2nc3ccc(C)cc3[nH]2)ccc1OCC(=O)N=Nc1c(O)[nH]c2ccccc12`: the growth was 10.3%. Then `O=C1/C(=C/c2ccc(O)cc2O)N=C2SCCCN12`, with 88.4%; and `c1ccc(C2CCCCC2)c(OCCCCCN2CCNCC2)c1`, with 83.2%.

Take `NC1CCC(Nc2nc(NCc3ccc(-c4cccs4)nc3)c3ncn(C4CCCC4)c3n2)CC1` (stereo not given): the growth is 5.89% (active). Then `O=C(C=P(c1ccccc1)(c1ccccc1)c1ccccc1)c1ccc(Br)cc1`, with 95%; and `N#Cc1c(-c2ccccc2)nc(SCC(=O)N2CCOCC2)[nH]c1=O`, with 110%. In the case of `CCCCNC(=O)Oc1ccc(/C(=C(\C)c2ccc(OC)cc2)c2ccc(OCCN3CCCCC3)cc2)cc1`, the growth is 102%. For the compound `CC1(C)CNC(=O)N1`, the growth was 97.7%. Then `Fc1ccc2[nH]c3c(NCCCN4CCOCC4)ncnc3c2c1`, with 12.7%. Take `COC(=O)[C@]12CC[C@@H](C)[C@H](C)[C@@H]1C1=CC[C@@H]3[C@@]4(C)C[C@@H](O)[C@H](O)[C@@](C)(CO)[C@@H]4[C@H](O)C[C@@]3(C)[C@]1(C)CC2`: the growth was -56.9% (active). Then `Cn1c(N)c(N=Cc2ccccc2)c(=O)n(C)c1=O`, with 117%.
